We go through 62 compounds from PubChem BioAssay AID1006 (Sanford-Burnham Center for Chemical Genomics, 2008).

Values joined by “and” are separate entries in the source; they are usually repeats but may differ in a detail not shown here. Equal values may be shown once. Screen size: about 200,000 compounds; about 3,000 (1.5%) were called active.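 Rule for the calls: active = inhibition above about 50% when tested at 10 µM (limit read from the data); inactive = the rest.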 The list comes from a sample in which actives are over-represented; it also holds similar structures and randomly drawn compounds.

Chain of Luciferin 4-monooxygenase (Photinus pyralis) (P08659 whole entry, looked up): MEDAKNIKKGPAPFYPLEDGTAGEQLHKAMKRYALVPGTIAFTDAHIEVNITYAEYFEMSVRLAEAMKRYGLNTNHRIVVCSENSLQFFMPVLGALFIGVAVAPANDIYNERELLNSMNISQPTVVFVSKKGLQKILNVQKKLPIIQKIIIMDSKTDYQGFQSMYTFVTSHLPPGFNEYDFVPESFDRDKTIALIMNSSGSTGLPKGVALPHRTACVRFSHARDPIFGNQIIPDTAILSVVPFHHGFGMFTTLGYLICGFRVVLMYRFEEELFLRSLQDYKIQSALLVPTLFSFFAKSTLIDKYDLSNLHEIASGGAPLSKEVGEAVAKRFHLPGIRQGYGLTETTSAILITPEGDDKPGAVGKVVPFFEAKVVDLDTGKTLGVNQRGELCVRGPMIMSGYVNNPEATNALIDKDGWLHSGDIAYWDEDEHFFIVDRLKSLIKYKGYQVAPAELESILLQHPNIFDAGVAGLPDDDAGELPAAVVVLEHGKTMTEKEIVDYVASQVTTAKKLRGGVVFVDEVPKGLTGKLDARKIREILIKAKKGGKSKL

The assay concerns the target Luciferin 4-monooxygenase (Photinus pyralis) (UniProt P08659). The assay is described as follows: inhibition of purified FLuc reporter enzyme – biochemical, luminescence, ATPLite, artefact control for luciferase-based inhibitor screens, primary screen (AID 1006). The settings on record: ATPLite firefly luciferase biochemical luminescence, 10 min; at 10 µM; hits give high values. A general note: In ATP-based viability assays light output follows the ATP content of the culture.
On to `CC1CN(C(=S)SCC(=O)c2ccccc2)CC(C)O1` (configuration not stated), for which the inhibition (commonly the relative decrease from the control value, in per cent) is 4.3% (inactive). Consider `CC(C)c1nc(-c2ccccn2)no1`, for which the inhibition is -5.3% (inactive). Under `CN(C(=O)c1ccno1)c1nnc(-c2cccnc2)s1` stands 0.1% (inactive); under `O=C(Nc1cccc(Cl)c1N1CCOCC1)c1ccc2c(c1)OCCO2`, -0.6% (inactive); under `COc1ccc(NC(=O)CSc2nnc(-c3ccccc3F)n2C2CC2)cc1S(N)(=O)=O`, 1.6% (inactive). As for `CCN(CC)c1ccc2oc(=O)c(C)nc2c1`, the inhibition is -3% (inactive). Under `CC(C)C1Nc2c(C(=O)O)cccc2C(Nc2ccccc2C(=O)O)C1(C)C` (configuration not stated) stands 0.1% (inactive). Turning to `Cc1ccc2nc(-c3ccc(SCC(=O)Nc4cc(C)on4)nc3)[nH]c2c1`, the inhibition was 73.4% (active).

As for `Cc1ccc(SCCC(=O)Nc2cc(C)on2)cc1`, the inhibition was -4.4% (inactive). Consider `CCn1c(/C=N/NC(=O)c2ccc(OC)cc2)nc2ccccc21`, for which the inhibition is 8.7% (inactive). In the case of `CSc1ccccc1-c1nnc(-c2ccc(Cl)cc2)o1`, the inhibition is 53.8% (active). For the compound `c1ccc(-c2cn3cccnc3n2)cc1`, the inhibition was 2.6% (inactive). Regarding `Cc1nc(N2CCOCC2)sc1C(=O)NN`, the inhibition was 0.3% (inactive). Regarding `CC(C)(C)C1CCC(C(=O)Nc2cccnc2)CC1` (configuration not stated), the inhibition was -3.4% (inactive). Turning to `O=C(Nc1cccc(O)c1)c1ccc(C(=O)c2ccccc2)o1`, the inhibition is 69.9% (active). For `CCCCC(NC(=O)c1cccc(Br)c1)C(=O)O` (configuration not stated), the inhibition is 0.5% (inactive). Regarding `Cc1cc(C(=O)N/N=C/c2ccc(N3CCOCC3)cc2)c(C)o1`, the inhibition is 50.7% (active). Regarding `Cc1cccc(N2C(=O)c3cccnc3C2=O)c1`, the inhibition was 68.5% (active).

On to `O=c1c2c(nc3nc[nH]n13)CCC2`, for which the inhibition was -4.1% (inactive). Under `C1=C(CCNc2ncnc3c2cnn3-c2ccccc2)CCCC1` stands 10.5% (inactive); under `O=C(COC(=O)C12CC3CC(CC(O)(C3)C1)C2)NC12CC3CC(CC(C3)C1)C2`, -8.6% (inactive). Under `CN(c1ccc2nc3ccccc3c(=O)n2n1)C1CCCCC1` stands 96.2% (active). As to `Cc1ccc(CCCOC(=O)C[N+]2(C)CCCCC2)cc1`, the inhibition was -3.7% (inactive).

Regarding `O=C(c1cncc(Br)c1)N1CCN(c2ccc([N+](=O)[O-])cc2)CC1`, the inhibition is -0.9% (inactive). Under `COc1cccc(C(=O)NNC(=O)c2ccccc2Br)c1` stands 2.9% (inactive). Under `Cc1ccc(CN2CCN(Cc3cn(C)nc3-c3ccccc3)CC2CCO)o1` (configuration not stated) stands -4.5% (inactive). On to `CC(=O)Nc1ccn(Cc2c(F)cccc2Cl)n1`, for which the inhibition was -2.9% (inactive).

With `O=c1oc2ccccc2cc1-c1cn(-c2ccccc2)c(=S)[nH]1`, the inhibition was 90.1% (active). Under `COc1ccc(/C=C/C(=O)Nc2cccnc2)cc1OC` stands 13% (inactive); under `N/C(=N\OC(=O)/C=C/c1ccccc1)c1ccc(Br)cc1`, -0.5% (inactive); under `CN(C)/N=C/c1cn(-c2ccccc2)nc1-c1cccnc1`, 5.7% (inactive). Under `Cc1ccnc2nc(C(=O)Nc3nnc(-c4ccccc4)o3)nn12` stands -2.4% (inactive); under `COc1cc(/C=N/NC(=O)CCc2n[nH]c(=O)[nH]c2=O)ccc1O`, -6.6% (inactive); under `O=C1OC(/C=C/c2ccccc2)=NC/1=C/c1ccco1`, 53.5% (active). Regarding `Cc1ccc(NC(=S)N(Cc2ccco2)C(C)c2cccs2)cc1` (configuration not stated), the inhibition was 3.7% (inactive). On to `O=C(Oc1ccc([N+](=O)[O-])cc1)c1ccc2ccccc2n1`, for which the inhibition was 41.6% (inactive). Regarding `Cc1cc(/C=C(/C#N)C(=O)Nc2ccc(Cl)cc2)c(C)n1-c1cccnc1`, the inhibition was -3.9% (inactive). Turning to `CC(=O)Nc1ccc(-c2csc(NC(=O)Nc3ccccc3)n2)cc1`, the inhibition was -0.4% (inactive). As to `Cc1cc2nc(C(F)(F)F)cc(-c3cccs3)n2n1`, the inhibition was -2.2% (inactive). Under `COc1ccc(C(=O)Nc2ccccc2C(=O)N/N=C/c2ccc(O)c(OC)c2)cc1` stands 98.3% (active); under `Cc1cc(Cl)ccc1NC(=S)N1CCC(C(N)=O)(N2CCCCC2)CC1`, -2.1% (inactive).

As for `N/C(=N\OC(=O)c1cc(-c2ccccc2)nc2ccccc12)c1ccncc1`, the inhibition is 1.6% (inactive).

On to `CCOC(=O)c1sc(-c2cccc([N+](=O)[O-])c2)cc1N`, for which the inhibition is -3.5% (inactive).

As for `Fc1ccccc1Cc1ccc(Cl)nn1`, the inhibition was -5.5% (inactive). As for `C=CCn1c(P(C)(=O)O)nc2ccccc21`, the inhibition is -7.9% (inactive) and -5.5% (inactive). Under `S=c1[nH]nc(/C=C/c2ccccc2)o1` stands 7.5% (inactive). Regarding `CCn1c(=S)[nH]c2sc3c(c2c1=O)CCCCC3`, the inhibition was -1.8% (inactive). Under `CCOc1ccc2nc(N3CCCN(C(=O)Nc4ccccc4C)CC3)c(C#N)cc2c1` stands -2% (inactive); under `Cc1ccc(C2=C/C(=C\c3cccnc3)C(=O)O2)cc1`, 52.2% (active). Under `c1ccc2c(NC3C4CC5CC(C4)CC3C5)nc(N3CCOCC3)nc2c1` (configuration not stated) stands -8.2% (inactive); under `Cc1ccc(/C=C/C(=O)Nc2cc(S(=O)(=O)N3CCCCCC3)ccc2OCC(F)(F)F)o1`, -5.3% (inactive); under `O=[N+]([O-])c1cc(Br)c(O)c(/C=N/Nc2nc3ccccc3s2)c1`, 1.1% (inactive). Under `CCCOc1ccc(C(=O)NCCc2ccccc2)cc1` stands 70.6% (active); under `COc1ccc(C(=O)OCC(=O)NC(=O)CCSc2ccccc2)cc1`, -0.8% (inactive); under `O=c1c2ccccc2nc2n1C1(CCCCC1)Cc1ccccc1-2`, -6.3% (inactive). On to `CC(C)C(=O)OCC(=O)Nc1ccc2c(c1)CCC2`, for which the inhibition was 8.9% (inactive). Take `COc1ccc2nc(Nc3nc(-c4cc5ccccc5oc4=O)cs3)sc2c1`: the inhibition is 40.7% (inactive). With `COc1cccc(C(=O)NCCSc2ccc(Br)cc2)c1`, the inhibition was 2.1% (inactive). Under `COc1ccc(-c2noc(-c3ccc(C)cc3)n2)cc1` stands 44.5% (inactive); under `CCOc1ccc(OCc2cccc(C(=O)N(CC)CC)c2)cc1`, 68% (active). Under `CC(=O)Nc1ccc(-c2cn3cccnc3n2)cc1` stands 6.6% (inactive); under `Cc1cccc(C(=O)c2cccc(C)c2)c1`, -6.1% (inactive).
